Drawing on PubChem BioAssay, this text covers z-score for 15 compounds.

Active and inactive are the calls of the source.

Assay [1] can be described thus: A549 cell viability effects, profiling panel, calcein-AM fluorescence, 48 h, basal (AID 1162). The settings on record: higher = more signal.
The nature of assay [2]: adipocyte viability effects, profiling panel, cell-based, 3T3-L1 adipocytes, calcein-AM fluorescence, 48 h, basal (AID 1163). Conditions: 3T3-L1 adipocytes viability, higher = more signal.
Assay [3] can be described thus: HepG2 cell viability effects, profiling panel, calcein-AM fluorescence, 48 h, basal (AID 1164). Conditions: higher = more signal.
The nature of assay [4]: MM1S cell viability effects, profiling panel, calcein-AM fluorescence, 48 h, basal (AID 1165).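 Also: viability of MM1S multiple myeloma cells under basal unstimulated conditions.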 The settings on record: higher = more signal.
Assay [5] is described as follows: basal RPMI8226 viability, no added stimulus, profiling panel, cell-based, calcein-AM fluorescence, 48 h, PK04 Diversity Set (AID 1166).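 Also: cells grown under basal conditions without added stimulus.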 The settings on record: RPMI8226 myeloma viability, higher = more signal.
A short description of assay [6]: basal HepG2 mitochondrial membrane potential changes, profiling panel, cell-based, JC-1 fluorescence, 24 h, 100 nL compound (AID 1167). The settings on record: higher = more signal.
Assay [7] in a line: basal 3T3-L1 adipocyte mitochondrial potential changes, profiling panel, cell-based, JC-1 fluorescence, 3T3-L1 adipocytes, 24 h, 100 nL compound (AID 1168). The settings on record: JC-1 mitochondrial fluorescence, higher = more signal, called active from +8 up or from −8 down.
Assay [8] can be described thus: basal RPMI8226 mitochondrial membrane potential changes, profiling panel, cell-based, JC-1 fluorescence, 24 h, 100 nL compound (AID 1169). The settings on record: RPMI8226 myeloma, JC-1 mitochondrial potential fluorescence, higher = more signal.
Assay [9] is described as follows: basal MM1S mitochondrial membrane potential changes, profiling panel, cell-based, JC-1 fluorescence, 24 h, 100 nL compound (AID 1170). Conditions: higher = more signal.
The nature of assay [10]: A549 lung cancer cell viability effects, profiling panel, resazurin fluorescence, 24 h, PK04 Diversity Set (AID 1171). The settings on record: higher = more signal, called active from +8 up or from −8 down. On the technique in general: The colour change of resazurin is a common sign of viable cells or microbes.
Also: test concentration not given here.

For the compound `COC(=O)[C@@]1(Cc2ccccc2N=[N+]=[N-])N=C(c2ccc(OCCCO)cc2)O[C@H]1c1ccccc1N=[N+]=[N-]`, the z-score in assay [1] is -1.53; in [2] it was 0.342; in assay [3], -5.52; in assay [4], -3.65; in assay [5] it was -4.04; in [6], -1.63. In addition, the z-score in [7] is -0.0913 (inactive); in assay [8], -1.13; in [9] it was -2.92; in [10] it was -2.94 (inactive).

Turning to `C=CCOC(=O)[C@H]1[C@@H]2C(=O)O[C@@H](c3ccccc3)[C@@H](c3ccccc3)N2[C@@H](c2ccc(OCCOC(=O)[C@@H]3C[C@@H]4C(=O)N[C@@H](CCCCN(C)C)C(=O)N4[C@@H]3c3ccc(O)cc3)cc2)[C@]12C(=O)Nc1ccccc12`, the z-score in assay [1] was -0.0988; in assay [2], 0.887; in [3], 0.52; in assay [4] it was -0.305; in assay [5], -0.0297; in assay [6], -2.38. The z-score in [7] is 0.0411 (inactive); in assay [8] it was -0.473; in [9], -0.92; in assay [10], 0.23 (inactive).

Take `C=CCNC(=O)[C@H]1[C@@H]2C(=O)O[C@@H](c3ccccc3)[C@@H](c3ccccc3)N2[C@@H](c2ccc(O)cc2)[C@]12C(=O)Nc1ccc(C#CC3(O)CCCCCC3)cc12`: the z-score in assay [1] was -0.0001; in [2], 0.0111; in [3], -1.37; in [4], -1.65; in [5] it was -4.08; in [6] it was -2.86. Moreover, the z-score was -1.62 (inactive) in assay [7], -1.25 in assay [8], -0.291 in [9] and 0.421 (inactive) in assay [10].

Regarding `CCCCC(=C=CC[C@@H](O)c1ccccc1OCCO)C[C@@H](O)COCc1ccccc1`, the z-score is 0.75 in [1]; 0.52 in [2]; 0.522 in assay [3]; -2.34 in assay [4]; -2.12 in assay [5]; 0.554 in assay [6]. The z-score in assay [7] was 0.623 (inactive); in assay [8], -0.261; in assay [9] it was 0.13; in assay [10], 0.607 (inactive).

For `C=C(COC)C(=O)CC[C@@H](OC(=O)c1cccnc1)c1ccc(OCCO)cc1`, the z-score in assay [1] is -0.1; in assay [2], -0.486; in assay [3] it was -0.419; in assay [4], -2.55; in assay [5], -1.29; in [6] it was -1.89. The z-score in [7] is 0.42 (inactive); in assay [8], 0.829; in [9], -0.374; in assay [10] it was -0.284 (inactive).

Consider `COCCOC(=O)N1C(=O)[C@@]2(c3cc(C#CCCO)ccc31)[C@H](C(=O)Nc1nc3ccccc3s1)[C@H]1C(=O)O[C@H](c3ccccc3)[C@H](c3ccccc3)N1[C@@H]2c1ccccc1OCCO`, for which the z-score was -0.216 in [1]; 0.121 in assay [2]; -1.1 in assay [3]; -0.965 in assay [4]; -0.333 in assay [5]; -3.13 in [6]. In addition, the z-score in assay [7] was -0.372 (inactive); in [8], -0.183; in [9], -0.744; in [10], 0.513 (inactive).

For the compound `CC(C)(C)OC(=O)CC[C@]1(C(=O)NCc2ccccc2)N=C(c2ccc(OCCCO)cc2)O[C@H]1c1ccccc1CN=[N+]=[N-]`, the z-score in assay [1] is 0.858; in [2] it was -0.0665; in assay [3], 2.17; in [4] it was -0.863; in [5], 0.213; in [6], 1.17. In addition, the z-score was 0.0993 (inactive) in assay [7], -0.518 in assay [8], -0.773 in assay [9] and -0.768 (inactive) in assay [10].

Turning to `C=C[C@@H](OC)[C@H](OC(=O)Nc1ccc(SC)cc1)c1ccc(O)c(F)c1`, the z-score in assay [1] is -0.247; in assay [2] it was -0.19; in assay [3], -0.419; in assay [4], -1.4; in assay [5], -0.515; in [6], -2.52. The z-score is 1.47 (inactive) in assay [7], -0.362 in assay [8], -0.317 in [9] and -0.637 (inactive) in [10].

Take `COc1ccc([Si](C)(C)[C@H]2[C@H](CC(=O)N(CCO)Cc3ccccc3)O[C@@]3(C(=O)N(Cc4cccc(N5CCOC5=O)c4)c4ccccc43)[C@@H]2C)cc1`: the z-score was -1.49 in assay [1]; 0.836 in [2]; -2.16 in [3]; -1.79 in assay [4]; -4.29 in assay [5]; 0.917 in assay [6]. Besides, the z-score in assay [7] was -0.606 (inactive); in assay [8], -1.16; in assay [9] it was -1.56; in assay [10], -3.44 (inactive).

On to `COCCOC(=O)N1C(=O)[C@@]2(c3cc(C#Cc4ccc(OC)cc4)ccc31)[C@H](c1ccccc1OCCO)N1[C@H](c3ccccc3)[C@H](c3ccccc3)OC(=O)[C@H]1[C@@H]2C(=O)N1CCCCCCC1`, for which the z-score in assay [1] is 0.161; in [2], 1.62; in assay [3], 1.19; in [4], -0.248; in assay [5], -0.584; in assay [6], 0.591. Also, the z-score in assay [7] is 3.46 (inactive); in assay [8] it was -0.686; in [9], -1.16; in [10] it was 0.375 (inactive).

With `CC1CC/C=C\[C@H]2OC34C=CCN(c5ccc(Cl)cc5)C(=O)[C@H]3N(CCCCCO)C(=O)[C@]4(C)C2C(=O)O1` (stereo not given in full), the z-score in [1] was -0.0287; in assay [2] it was -0.607; in assay [3], 0.843; in assay [4], 0.743; in [5], -0.381; in assay [6], -0.197. The z-score in [7] is -0.0396 (inactive); in assay [8], -0.909; in [9], 1.27; in assay [10], -0.194 (inactive).

Take `C=CCN1Cc2ccccc2[C@H]2OC(c3ccc(OCCCO)cc3)=N[C@@]2(CC=C)C1=O`: the z-score in [1] was -0.391; in [2] it was 0.659; in assay [3], -0.121; in [4], -1.7; in assay [5] it was -2.4; in assay [6] it was 2.11. The z-score in assay [7] is 0.661 (inactive); in [8], -0.807; in assay [9], -1.01; in assay [10], -1.18 (inactive).

In the case of `CCOC(=O)C[C@H]1[C@H](OC(=O)c2ccccc2-c2ccccc2)[C@@H](NC(=O)c2ccc(-c3ccccc3)cc2)c2cc(OCCCO)ccc2N1C(=O)c1ccc2ccccc2n1`, the z-score in [1] is -0.137; in assay [2] it was -0.163; in assay [3], 0.336; in assay [4], 0.402; in [5] it was -0.485; in [6] it was -0.149. Further, the z-score is 1.18 (inactive) in [7], 0.0491 in assay [8], -0.63 in assay [9] and 0.524 (inactive) in assay [10].

Consider `Cc1ccc(S[C@]2(C(=O)O)CC(=O)N(Cc3ccccc3Cl)[C@@H]2c2ccc(CO)cc2I)cc1`, for which the z-score in assay [1] was -0.794; in assay [2], -0.551; in [3] it was -0.828; in [4], -2.94; in assay [5], -2.92; in assay [6] it was -0.508. The z-score in [7] was -1.14 (inactive); in [8], -0.615; in assay [9] it was -0.589; in assay [10], 0.459 (inactive).

On to `O=C1O[C@H](c2ccccc2)[C@H](c2ccccc2)N2[C@H]1[C@@H](C(=O)N1CCN(c3ncccn3)CC1)[C@]1(C(=O)Nc3ccc(C#CC4(O)CCCCCC4)cc31)[C@H]2c1ccc(OCCO)cc1`, for which the z-score in assay [1] is 0.282; in assay [2], 1.11; in [3] it was 0.473; in [4] it was -0.699; in assay [5], 0.148; in assay [6] it was -1.73. The z-score is -0.309 (inactive) in [7], -0.618 in assay [8], -0.87 in [9] and 0.746 (inactive) in assay [10].
